Test results from PubChem BioAssay (NCATS).
“And” between values parts separate entries of the source, which are not always exact repeats. Equal values may be shown once. Records with an inconclusive call do not appear. Unmarked numbers belong to inactive results. The source made the active and inactive calls. Calls come from the whole dose curve.

Key:
[1] = target: Bile acid receptor (Homo sapiens) (UniProt Q96RI1); assay: qHTS assay for small molecule agonists of farnesoid X receptor signaling (AID 588527); conditions: HEK293T FXR-UAS-bla, beta-lactamase ratio, 16 h; activation: active compounds read high;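 note: series mostly up to about 77 µM; 0% = vehicle basal and 100% = reference agonist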
Procedure, shortened: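 Agonist-mode beta-lactamase reporter in GeneBLAzer FXR-UAS-bla HEK293T cells, titration up to 92 uM, 16 h exposure at 37 C, CCF4 fluorescence. Response scaled to DMSO (0%) and 100 uM chenodeoxycholic acid (100%), then Hill-fitted for EC50 and efficacy.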

[2] = target: Peroxisome proliferator-activated receptor delta (Homo sapiens) (UniProt Q03181); assay: qHTS assay for small molecule agonists of peroxisome proliferator-activated receptor delta signaling (AID 588534);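 note: 0% = DMSO basal wells and 100% = positive control agonist at 10 µM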
Procedure, shortened: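 Cells carrying a PPAR-delta beta-lactamase reporter were treated with compounds for 18 h at 37 °C in agonist mode. CCF4 fluorescence was read after 2 h; EC50 and efficacy from Hill fits.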

Sequence of Bile acid receptor (Homo sapiens) (Q96RI1 whole entry, looked up): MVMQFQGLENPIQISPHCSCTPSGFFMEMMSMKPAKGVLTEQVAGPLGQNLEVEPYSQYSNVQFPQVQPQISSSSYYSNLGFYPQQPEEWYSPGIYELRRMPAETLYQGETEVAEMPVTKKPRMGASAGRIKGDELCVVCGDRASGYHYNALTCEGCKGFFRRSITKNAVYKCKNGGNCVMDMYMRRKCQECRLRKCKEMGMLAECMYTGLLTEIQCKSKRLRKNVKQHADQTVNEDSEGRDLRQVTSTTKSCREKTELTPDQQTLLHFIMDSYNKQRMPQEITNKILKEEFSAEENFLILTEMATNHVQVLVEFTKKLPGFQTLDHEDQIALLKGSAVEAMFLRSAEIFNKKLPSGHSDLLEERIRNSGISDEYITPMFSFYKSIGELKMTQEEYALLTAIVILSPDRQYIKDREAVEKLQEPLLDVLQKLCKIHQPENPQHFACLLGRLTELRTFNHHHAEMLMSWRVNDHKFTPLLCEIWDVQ
Sequence of Peroxisome proliferator-activated receptor delta (Homo sapiens) (Q03181 whole entry, looked up): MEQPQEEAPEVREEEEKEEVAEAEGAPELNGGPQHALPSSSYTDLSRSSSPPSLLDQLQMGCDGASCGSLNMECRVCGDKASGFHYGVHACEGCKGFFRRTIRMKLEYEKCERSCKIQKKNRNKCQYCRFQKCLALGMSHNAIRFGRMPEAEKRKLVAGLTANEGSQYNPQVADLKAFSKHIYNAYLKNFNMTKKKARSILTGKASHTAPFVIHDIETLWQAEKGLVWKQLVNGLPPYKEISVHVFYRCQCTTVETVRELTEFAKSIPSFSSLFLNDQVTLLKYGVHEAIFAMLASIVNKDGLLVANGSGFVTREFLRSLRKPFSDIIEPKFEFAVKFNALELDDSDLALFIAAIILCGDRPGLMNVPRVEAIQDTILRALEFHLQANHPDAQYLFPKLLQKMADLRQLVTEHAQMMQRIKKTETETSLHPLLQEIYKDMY

Row | Compound | activation [1] | outcome [2]
1 | COC(=O)c1ccccc1S(=O)(=O)NC(=O)Nc1nc(OC(F)F)cc(OC(F)F)n1 | 2.12% | inactive
2 | COC(=O)CCSCCC(=O)OC | -4.49% | inactive
3 | CN(C)CCCCl | -3.17% | inactive
4 | CCOCCOCCOC(C)=O | -3.45% | inactive
5 | CC(C)O | -0.657% | inactive
6 | NC(=O)Nc1nc2ccccc2[nH]1 | -1.18% | inactive
7 | O=C(/C=C/c1ccc(O)c(O)c1)O[C@@H](C(=O)O)[C@@H](OC(=O)/C=C/c1ccc(O)c(O)c1)C(=O)O | -1.16% | inactive
8 | CC(C)CCCCCCc1ccc(O)cc1 | 6.07% | inactive
9 | CCC(C)=O | -0.657% | inactive
10 | C[Si]1(C)O[Si](C)(C)O[Si](C)(C)O1 | -0.282% | inactive
11 | O=C(O)CCCCCCCCCCC(=O)O | -2.26% | inactive
12 | CCc1cccc(C)c1N(C(=O)CS(=O)(=O)O)[C@@H](C)COC | 1.55% | inactive
13 | CC(C)(C)c1cccc(C(C)(C)C)c1O | -3.57% | inactive
14 | CCCCCCCCCCCCCCCCCC(=O)OC[C@@H](O)[C@H]1OC[C@H](O)[C@H]1O | 5.18% | inactive
15 | Nc1ccc(N)c2c1C(=O)c1c(N)ccc(N)c1C2=O | -0.332% | inactive
16 | CC(C)(C)c1cc(C(C)(C)C)c(O)c(C(C)(C)C)c1 | 8.66% | inactive
17 | NC(=O)Cc1cccc2ccccc12 | 0.544% | inactive
18 | O=C1C=CCCC1 | -1.48% | inactive
19 | FC(F)(F)c1cccc(Cl)c1 | -1.67% | inactive
20 | CCCCCCCCCCCCOCC1CO1 (stereo not given) | -0.164% | inactive

Row | Compound | activation [1] | outcome [2]
21 | C/C=C1\CC2C=CC1C2 (stereo not given) | 0.0193% | inactive
22 | FB(F)F | 0.812% | inactive
23 | CCc1ccccc1O | -1.44% | inactive
24 | C=Cc1ccccc1Br | 2.37% | inactive
25 | OCl | 1.09% | inactive
26 | OCC(O)CO | -1.04% and -2.12% | inactive
27 | COc1cc(-c2ccc(N=C=O)c(OC)c2)ccc1N=C=O | 0.158% | inactive
28 | O=C1OC(O)C(C(Cl)Cl)=C1Cl (stereo not given) | 16.6% | inactive
29 | CCCCCCCCOC(=O)c1cc(O)c(O)c(O)c1 | 5.29% | inactive
30 | CC(C)CCC[C@@H](C)[C@H]1CC[C@H]2[C@@H]3CC=C4C[C@@H](O)CC[C@]4(C)[C@H]3CC[C@]12C | 0.612% | inactive
31 | C=CCCCCCCC=C | -0.711% | inactive
32 | CCCCCCCCCCCO | -0.12% | inactive
33 | N#CCc1ccccc1[N+](=O)[O-] | -1.36% | inactive
34 | C[Si](C)(C)Cl | 1.08% | inactive
35 | CCC(=O)/C=C/C1C(C)=CCCC1(C)C (stereo not given) | -0.845% | inactive
36 | OCC(CO)(CBr)CBr | -0.248% | inactive
37 | CCCCCCCCCCCCc1ccccc1 | 3.31% | inactive
38 | CC(=O)CC(=O)Nc1ccc(C)cc1C | 0.192% | inactive
39 | O=C(Cl)c1cccc([N+](=O)[O-])c1 | -3.83% | inactive
40 | CCOC(=O)NCCOc1ccc(Oc2ccccc2)cc1 | 2.99% | inactive

Row | Compound | activation [1] | outcome [2]
41 | CCC/C(=N\OCC)C1=C(O)CC(O)(CC(C)S(=O)(=O)CC)CC1=O (stereo not given) | 0.69% | inactive
42 | NNS(=O)(=O)c1ccc(Oc2ccc(S(=O)(=O)NN)cc2)cc1 | -0.0085% | inactive
43 | Clc1ccc(Cl)c(Cl)c1Cl | 1.31% and 2.13% | inactive
44 | CCCC(C)CO (stereo not given) | 1.08% | inactive
45 | CC(=O)OC(C(=O)c1ccccc1)c1ccccc1 (stereo not given) | -3.38% | inactive
46 | c1ccc2[nH]cnc2c1 | -1.83% | inactive
47 | CC(=O)CC(C)C | -0.151% | inactive
48 | C1OCOCO1 | -0.63% | inactive
49 | CCCC(Cl)CCCC(Cl)CCC(Cl)CCC(Cl)CCC(Cl)CCCC(Cl)CCC (stereo not given) | 1.98% | inactive
50 | CCNc1ccccc1 | -3.11% | inactive
51 | C=CC(=O)OCCOCCOCCOCCOC(=O)C=C | 26.3% | inactive
52 | CCCCCCc1ccc(N)cc1 | -3.51% | inactive
53 | O=CNc1ccccc1 | -1.29% | inactive
54 | Nc1cnn([C@@H]2O[C@H](CO)[C@@H](O)[C@H]2O)c(=O)n1 | -2.94% | inactive
55 | CC(=C/C=C/C(C)=C/C=C/C=C(C)/C=C/C=C(C)/C=C/C(=O)O)/C=C/C(=O)O | -1.08% | inactive
56 | CCOC(C)(C)C | 2.11% | inactive
57 | Cc1ccccc1C#N | -0.262% | inactive
58 | CCCCCCCC/C=C\CCCCCCCC(=O)O | -0.994% and -1.49% | inactive
59 | CCCCCCCCCCCCCCN | 2.17% | inactive
60 | Nc1ccc(Cl)cc1Cl | 0.621% and -4.4% | inactive
